Reference: PubChem BioAssay AID1159580 (chemical genetic matrix, 2015)
About 2,000 (36%) of roughly 5,500 compounds were called active. Another 18% or so got no clear call; they are omitted. Cut-off read from the data, not from the text of the source: active = normalized growth mostly below about 0.91 (no sharp cut-off); inconclusive = no clear call, values can overlap the other calls; inactive = mostly above about 0.92. Some of the results follow.

Assay: chemical genetic growth profiling, strain panel (AID 1159580);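 note: tested at 20 µM; growth read once vehicle control cultures reached saturation at 30 °C; 1 = growth at the plate median or of vehicle wells; lower values mean less growth of the strain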
Conditions: S. cerevisiae deletion strains, growth OD

Measured: normalized growth

NC(=O)c1ncn(C2O[C@H](CO)[C@@H](O)[C@H]2O)c1N (stereo not given in full)
inactive: locus YAL021C, strain ccr4, active compounds read low 1.04 | locus YAL026C, strain drs2, active compounds read low 1.03 | locus YAL030W, strain snc1, active compounds read low 1.03 | locus YBL061C, strain skt5, active compounds read low 1.04 | locus YBR009C, strain hhf1, active compounds read low 1.07 | locus YBR023C, strain chs3, active compounds read low 1.02 | locus YBR171W, strain sec66, active compounds read low 1.05 | locus YBR231C, strain swc5, active compounds read low 1.04 | locus YBR279W, strain paf1, active compounds read low 1.02 | locus YCL011C, strain gbp2, active compounds read low 1.04 | locus YCL016C, strain dcc1, active compounds read low 1.03 | locus YCL061C, strain MRC1, active compounds read low 1.04 | locus YCL069W, strain vba3, active compounds read low 1.03 | locus YCR088W, strain abp1, active compounds read low 1.03 | locus YDL005C, strain med2, active compounds read low 1.04 | locus YDL040C, strain nat1, active compounds read low 1.03 | locus YDR001C, strain nth1, active compounds read low 1.03 | locus YDR069C, strain doa4, active compounds read low 1.03 | locus YDR137W, strain rgp1, active compounds read low 1.04 | locus YDR159W, strain sac3, active compounds read low 1.05 | locus YDR195W, strain ref2 1.02 | locus YDR297W, strain sur2, active compounds read low 1.03 | locus YDR334W, strain swr1, active compounds read low 1.04 | locus YDR335W, strain msn5, active compounds read low 1.03 | locus YDR392W, strain spt3, active compounds read low 1 | locus YEL003W, strain gim4, active compounds read low 1.03 | locus YEL037C, strain rad23, active compounds read low 1.03 | locus YEL061C, strain CIN8 (second series), active compounds read low 1.03 | locus YER015W, strain faa2, active compounds read low 1.04 | locus YER016W, strain bim1, active compounds read low 1.03 | locus YER111C, strain swi4, active compounds read low 1.04 | locus YER155C, strain BEM2 (second series), active compounds read low 1.06 | locus YFR010W, strain ubp6, active compounds read low 1.04 | locus YGL167C, strain pmr1, active compounds read low 1.04 | locus YGL173C, strain kem1, active compounds read low 1.04 | locus YGL227W, strain vid30, active compounds read low 1.04 | locus YGL240W, strain doc1, active compounds read low 1.06 | locus YGL253W, strain hxk2, active compounds read low 1.04 | locus YHR013C, strain ard1, active compounds read low 1.03 | locus YHR027C, strain rpn1, active compounds read low 1.03 | locus YHR030C, strain SLT2, active compounds read low 0.991 | locus YHR079C, strain IRE1, active compounds read low 1.01 | locus YHR142W, strain chs7, active compounds read low 1.02 | locus YJL092W, strain hpr5, active compounds read low 1.02 | locus YJL095W, strain BCK1 (second series), active compounds read low 1.03 | locus YJL095W, strain BCK1, active compounds read low 1.01 | locus YJL115W, strain asf1, active compounds read low 1.03 | locus YJL129C, strain trk1, active compounds read low 1.04 | locus YJL154C, strain vps35, active compounds read low 1.02 | locus YJL164C, strain tpk1, active compounds read low 1.02 | locus YJL166W, strain qcr8, active compounds read low 1.05 | locus YJL187C, strain SWE1, active compounds read low 1.03 | locus YJR066W, strain TOR1, active compounds read low 0.949 | locus YKL160W, strain elf1, active compounds read low 1.02 | locus YKR026C, strain gcn3, active compounds read low 1.03 | locus YKR091W, strain srl3, active compounds read low 1.03 | locus YLL001W, strain dnm1, active compounds read low 1.04 | locus YLL026W, active compounds read low 1.03 | locus YLL041C, strain sdh2, active compounds read low 1.04 | locus YLR027C, strain aat2, active compounds read low 1.03 | locus YLR113W, strain HOG1, active compounds read low 0.993 | locus YLR221C, strain rsa3, active compounds read low 1.03 | locus YLR258W, strain gsy2, active compounds read low 1.04 | locus YLR262C, strain YPT6 (second series), active compounds read low 1.05 | locus YLR320W, strain mms22, active compounds read low 1.05 | locus YLR342W, strain FKS1, active compounds read low 1.05 | locus YLR357W, strain rsc2, active compounds read low 1.08 | locus YLR370C, strain arc18, active compounds read low 1.05 | locus YLR384C, strain iki3, active compounds read low 1.04 | locus YML120C, strain ndi1, active compounds read low 1.01 | locus YMR058W, strain fet3, active compounds read low 1.03 | locus YMR125W, strain sto1, active compounds read low 1.04 | locus YMR129W, active compounds read low 1.03 | locus YMR205C, strain PFK2, active compounds read low 1.07 | locus YMR231W, strain pep5, active compounds read low 1.03 | locus YNL071W, strain lat1, active compounds read low 1.04 | locus YNL183C, strain NPR1, active compounds read low 0.965 | locus YNL209W, strain ssb2, active compounds read low 1.04 | locus YNL248C, strain rpa49, active compounds read low 1.03 | locus YNL322C, strain KRE1 (second series), active compounds read low 1.03 | locus YNR049C, strain mso1, active compounds read low 1.04 | locus YOR001W, strain rrp6, active compounds read low 1.02 | locus YOR070C, strain gyp1, active compounds read low 1.03 | locus YOR080W, strain dia2, active compounds read low 1.05 | locus YOR083W, strain WHI5, active compounds read low 1.02 | locus YOR106W, strain vam3, active compounds read low 1.03 | locus YOR231W, strain MKK1, active compounds read low 1.01 | locus YOR265W, strain rbl2, active compounds read low 1.04 | locus YOR270C, strain vph1, active compounds read low 1.05 | locus YOR290C, strain snf2, active compounds read low 0.974 | locus YPL051W, strain arl3, active compounds read low 1.01 | locus YPL078C, strain atp4, active compounds read low 1.03 | locus YPL106C, strain sse1, active compounds read low 1.08 | locus YPL240C, strain hsp82, active compounds read low 1.03 | locus YPL256C, strain CLN2, active compounds read low 0.982
